Compound activity (PubChem)
Most compounds without a hit are left out; they make up all but 2.9% or so of the library.
MEKK2mut PB1 HTS – MEK5 binding signal on mutant MEKK2 PB1, primary screen, biochemical, multiplex bead flow cytometry, Alexa488-MEK5; Alexa488-MEK5 binding to MEKK2 mutant; percent response, % at 10 µM; 290,000 tested, 0.35% active; in the data active = percent response above about 24%, passing the limit was not always enough
MEKK2wt PB1 HTS – modulators of MEK5 binding to wildtype MEKK2, primary screen, biochemical, multiplex bead flow cytometry, Alexa488-MEK5; binding response (% of control), % at 10 µM; Mitogen-activated protein kinase kinase kinase 2 (Homo sapiens), Q9Y2U5; Alexa488-MEK5 binding to MEKK2 WT; actives lie on both sides; 290,000 tested, 1.1% active; in the data active = binding response below about 67% or above about 130%
MEKK3 PB1 HTS – modulators of MEKK3-MEK5 PB1 binding, primary screen, biochemical, wildtype MEKK3, multiplex bead flow cytometry, Alexa488-MEK5. bead-based flow cytometry, Alexa488-MEK5 binding to MEKK3; actives lie on both sides; 0 = blocked by unlabeled MEK5, 100 = vehicle. AID 1529, 2009. binding response (% of control), % at 10 µM. Mitogen-activated protein kinase kinase kinase 3 (Homo sapiens), Q99759. 290,000 tested, 1.4% active;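 active = binding response more than 3 SD above or below the average of its plate-row segment, actives on both sides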;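 also: Alexa488 bead fluorescence after subtracting the streptavidin-only scavenger bead signal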
Target sequence (Q99759 whole entry, looked up): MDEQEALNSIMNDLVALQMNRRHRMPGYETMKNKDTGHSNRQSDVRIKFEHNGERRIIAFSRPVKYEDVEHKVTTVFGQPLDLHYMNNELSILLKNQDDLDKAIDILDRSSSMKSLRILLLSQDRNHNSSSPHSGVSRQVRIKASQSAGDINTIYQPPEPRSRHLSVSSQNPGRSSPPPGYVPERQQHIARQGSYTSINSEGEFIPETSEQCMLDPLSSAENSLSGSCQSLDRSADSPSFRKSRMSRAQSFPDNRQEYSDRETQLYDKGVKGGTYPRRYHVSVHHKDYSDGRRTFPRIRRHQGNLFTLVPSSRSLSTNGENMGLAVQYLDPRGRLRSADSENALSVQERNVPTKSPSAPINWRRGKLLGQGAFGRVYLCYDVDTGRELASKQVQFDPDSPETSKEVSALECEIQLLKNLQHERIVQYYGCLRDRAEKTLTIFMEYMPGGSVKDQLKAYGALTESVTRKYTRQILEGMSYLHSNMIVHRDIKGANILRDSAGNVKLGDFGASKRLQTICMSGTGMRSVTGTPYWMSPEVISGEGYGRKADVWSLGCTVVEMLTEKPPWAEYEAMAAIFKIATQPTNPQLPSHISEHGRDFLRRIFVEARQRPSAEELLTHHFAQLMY
FID counter – compounds displacing fluorescent DNA intercalator, primary screen, artefact control for HCV NS3 helicase inhibitor project, biochemical, FID fluorescence. DNA fluorescent intercalator displacement. inhibition, % at 7.9 µM. 290,000 tested, 0.17% active. AID 1845, 2009; in the data active = inhibition above about 37%;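 also: 0% = vehicle and 100% = reference compound; higher means more ethidium bromide displaced from hairpin DNA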
dFosB act – activators of delta FosB homodimer, primary screen, biochemical, fluorescence polarization, TAMRA-CDK5 oligo, single point. Protein FosB (Mus musculus), P13346. 340,000 tested, 0.99% active. activation, % at 25 µM. AID 493131, 2011. purified delta FosB; percent of positive-control signal above neutral wells;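 active = mean activation above about 17%, with every replicate also reaching it, limit read from the data, passing the limit was not always enough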
* hit, by the source's call; ! = not confirmed by another sample; [ ] = another dose, or the depositor's remark.

For CCn1c(C)c(C)c2cc(C(=O)NCCCN3CCCCCC3)ccc21 the results were MEKK2mut PB1 HTS 17, MEKK2wt PB1 HTS 136*, MEKK3 PB1 HTS 100, FID counter 7 and dFosB act -1.
O=C(COC(=O)c1cc(S(=O)(=O)Nc2ccccc2Cl)ccc1O)Nc1ccc(F)c(F)c1F was read as dFosB act 25*.
COc1ccccc1/C=C1\SC(=S)N(CCC(=O)Nc2ccc(C(=O)O)c(O)c2)C1=O was read as MEKK2mut PB1 HTS 10, MEKK2wt PB1 HTS 102, MEKK3 PB1 HTS 110, FID counter 38* and dFosB act -15.
CCN1C(=O)/C(=C\C=C2/C=CC=CN2CC)SC1=S was read as MEKK2mut PB1 HTS -1, MEKK2wt PB1 HTS 104, MEKK3 PB1 HTS 105, FID counter 9 and dFosB act 25*.
Screening COc1ccc(CN2CCNC(=O)C2CC(=O)NC2CCCCCCC2)cc1C (stereo unspecified) returned MEKK2mut PB1 HTS 28*, MEKK2wt PB1 HTS 128, MEKK3 PB1 HTS 108, FID counter -25 and dFosB act -2.
`Cc1nc(CCNC(=O)c2cc(COc3ccc(F)cc3Cl)on2)sc1C` gave MEKK2mut PB1 HTS -1, MEKK2wt PB1 HTS 105, MEKK3 PB1 HTS 101, FID counter -28 and dFosB act -8.
Screening Cn1c(=O)c2sccc2n2c(CCCC(=O)NCc3ccc(F)cc3)nnc12 returned MEKK2mut PB1 HTS -6, MEKK2wt PB1 HTS 97, MEKK3 PB1 HTS 100, FID counter -16 and dFosB act -4.
`Cc1ccc(C(=O)C[n+]2ccc(Cc3ccccc3)cc2)cc1` gave MEKK2mut PB1 HTS 2, MEKK2wt PB1 HTS 106, MEKK3 PB1 HTS 104, FID counter 16 and dFosB act -1.
COc1cc2ccccc2cc1C(=O)N(CCN(C)C)c1nc2c(OC)ccc(OC)c2s1 was read as MEKK2mut PB1 HTS 24*, MEKK2wt PB1 HTS 147*, MEKK3 PB1 HTS 104, FID counter 32 and dFosB act inconclusive.
`C#CCOCCOCCOCCNc1nc(N2CCN(C(=O)[C@H](CCCCN)n3cc(CCCC)nn3)CC2)nc(N2CCN(C(=O)[C@H](CCCCN)n3cc(CCC(=O)O)nn3)CC2)n1` gave dFosB act -9.
For CCC1CCC(C(=O)NC(C(=O)NCCc2ccc(S(N)(=O)=O)cc2)C(C)C)CC1 (stereo unspecified) the results were MEKK2mut PB1 HTS 7, MEKK2wt PB1 HTS 108, MEKK3 PB1 HTS 105, FID counter -17 and dFosB act 73*.
C/C(=N\Nc1nc2ccc(Cl)cc2o1)c1ccccc1 was read as MEKK2mut PB1 HTS 4, MEKK2wt PB1 HTS -3.0*, MEKK3 PB1 HTS 105 and FID counter 1.
For COc1ccc2c(c1)O/C(=C\c1sccc1C)C2=O the results were MEKK2mut PB1 HTS 9, MEKK2wt PB1 HTS 95, MEKK3 PB1 HTS 101, FID counter 0 and dFosB act -10.
For COC(=O)c1ccc(NS(=O)(=O)N(C)C)cc1 the results were MEKK2mut PB1 HTS 3, MEKK2wt PB1 HTS 101, MEKK3 PB1 HTS 103, FID counter -1 and dFosB act 2.
Screening COc1cc(-c2nc(-c3ccc(NC(=O)c4ccc(Br)o4)cc3)no2)cc(OC)c1OC returned MEKK2mut PB1 HTS -4, MEKK2wt PB1 HTS 95, MEKK3 PB1 HTS 101, FID counter -6 and dFosB act 49*.
Screening CC1Cc2cc(S(=O)(=O)N3CCC(C(N)=O)CC3)ccc2N1C(=O)C1CC1 (stereo unspecified) returned MEKK2mut PB1 HTS -17, MEKK2wt PB1 HTS 0.0*[inhibitor], MEKK3 PB1 HTS 2.0*[inhibitor], FID counter -13 and dFosB act -6.
For O=C(Nc1cc(Cl)ccc1Cl)C1CC(=O)N(c2ccccc2)C1 (stereo unspecified) the results were MEKK2mut PB1 HTS -1, MEKK2wt PB1 HTS 101, MEKK3 PB1 HTS 102, FID counter -6 and dFosB act 20*.
Screening O=Cc1c(C(=O)O)n(CC(=O)O)c2ccccc12 returned MEKK2mut PB1 HTS 1, MEKK2wt PB1 HTS 106, MEKK3 PB1 HTS 134*, FID counter -1 and dFosB act 5.
`Cc1cccc(N2CCN(C(=O)c3ccc(NC(=O)C4CCCO4)cc3)CC2C)c1` (stereo unspecified) gave MEKK2mut PB1 HTS -17, MEKK2wt PB1 HTS -1.0*[inhibitor], MEKK3 PB1 HTS 0.0*[inhibitor], FID counter -38 and dFosB act 2.
`COc1cc(/C=N/O)ccc1OCc1ccc(Cl)cc1` gave MEKK2mut PB1 HTS -4, MEKK2wt PB1 HTS 92, MEKK3 PB1 HTS 96 and FID counter -7.
Screening Cc1ccc(OCCn2c(=O)oc3ccc(C)cc32)cc1 returned MEKK2mut PB1 HTS -10, MEKK2wt PB1 HTS 98, MEKK3 PB1 HTS 94, FID counter -9 and dFosB act -5.
Screening N#Cc1ccc2ccn(CC(=O)NC3CCCCCC3)c2c1 returned MEKK2mut PB1 HTS -4, MEKK2wt PB1 HTS 99, MEKK3 PB1 HTS 101, FID counter 1 and dFosB act 2.
Screening O=C(COc1ccc2c3c(c(=O)oc2c1)CCC3)Nc1ccc(CCO)cc1 returned MEKK2mut PB1 HTS 1, MEKK2wt PB1 HTS 101, MEKK3 PB1 HTS 102, FID counter -39 and dFosB act 9.
For CCNc1nc(-c2cc(C)n(Cc3ccco3)c2C)cs1 the results were MEKK2mut PB1 HTS -29, MEKK2wt PB1 HTS -21*, MEKK3 PB1 HTS 79, FID counter -17 and dFosB act -6.
CCCCCCCC[n+]1cccc2c3ccccc3ccc21 was read as MEKK2mut PB1 HTS -10, MEKK2wt PB1 HTS 94, MEKK3 PB1 HTS 96, FID counter 13 and dFosB act 1.
For O=c1[nH]c2cc3c(cc2cc1CN(CCc1ccccc1)C(=S)NCCCN1CCOCC1)OCCO3 the results were dFosB act 1.
For OC(COCC1COc2ccccc2O1)CN1CCc2ccccc2C1 (stereo unspecified) the results were MEKK2mut PB1 HTS -2, MEKK2wt PB1 HTS 102, MEKK3 PB1 HTS 98, FID counter 14 and dFosB act -7.
Screening Cc1ccc2c(c1)sc(C)[n+]2CCCS(=O)(=O)[O-] returned MEKK2mut PB1 HTS 0, MEKK2wt PB1 HTS 98, MEKK3 PB1 HTS 96, FID counter -47 and dFosB act -6.
Screening CC(=O)CCCCn1cnc2c1c(=O)n(C)c(=O)n2C returned MEKK2mut PB1 HTS -7, MEKK2wt PB1 HTS -14*!, MEKK3 PB1 HTS 90 and FID counter 3.
`O=C(CCC(=O)N1CCN(Cc2ccccc2)CC1)Nc1nnc(C2CCCCC2)s1` gave MEKK2mut PB1 HTS -5, MEKK2wt PB1 HTS 104, MEKK3 PB1 HTS 98, FID counter -30 and dFosB act -8.
